A number with no mark means an inactive call. Active and inactive are the calls of the source.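 How the source made its calls: active means thallium flux through the channel raised or lowered by more than 3 SD from vehicle-only wells, actives on both sides; inactive means the rest.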
Key:
Experiment in all cases: modulators of BK channel variants, profiling panel, selectivity assay, cell-based, U2OS BacMam, thallium flux, beta subunits (AID 1259406);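 further: initial slope of Thallos dye fluorescence rise after thallium is added; log ratio against the mean of 0.3% DMSO vehicle wells on the same plate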
F380Y = settings: at 30 µM
F380Y/beta1 = settings: at 30 µM
F380Y/beta2Delta = settings: at 30 µM
F380Y/beta4 = settings: at 30 µM
[1] = target: Calcium-activated potassium channel subunit alpha-1 (Homo sapiens) + Leucine-rich repeat-containing protein 26 (Homo sapiens) (UniProt Q12791+Q2I0M4); settings: F380Y/Slo1WT/gamma1, at 30 µM
Calcium-activated potassium channel subunit alpha-1 (Homo sapiens) + Leucine-rich repeat-containing protein 26 (Homo sapiens), sequence (Q2I0M4 whole entry, looked up, one chain of several): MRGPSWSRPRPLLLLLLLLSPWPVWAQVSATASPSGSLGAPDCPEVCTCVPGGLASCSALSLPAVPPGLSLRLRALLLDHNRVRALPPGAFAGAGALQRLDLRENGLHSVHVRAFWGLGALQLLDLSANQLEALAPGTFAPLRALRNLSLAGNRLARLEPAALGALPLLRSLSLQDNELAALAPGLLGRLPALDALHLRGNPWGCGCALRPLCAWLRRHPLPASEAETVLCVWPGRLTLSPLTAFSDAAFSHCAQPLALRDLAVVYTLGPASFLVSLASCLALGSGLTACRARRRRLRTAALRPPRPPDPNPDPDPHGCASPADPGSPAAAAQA

R275C = settings: at 30 µM
R275C/beta1 = settings: at 30 µM
R275C/beta2Delta = settings: at 30 µM
R275C/beta4 = settings: at 30 µM
R275C/Slo1WT/beta2 = settings: at 30 µM

SMILES | log fold change Tl+ flux (F380Y) | log fold change Tl+ flux (F380Y/beta1) | log fold change Tl+ flux (F380Y/beta2Delta) | log fold change Tl+ flux (F380Y/beta4) | log fold change Tl+ flux [1] | log fold change Tl+ flux (R275C) | log fold change Tl+ flux (R275C/beta1) | log fold change Tl+ flux (R275C/beta2Delta) | log fold change Tl+ flux (R275C/beta4) | log fold change Tl+ flux (R275C/Slo1WT/beta2)
O=C(ON(C(=O)c1ccc(F)cc1)C1C2CC3CC(C2)CC1C3)c1ccc(F)cc1 (stereo not given) | 0.0231 | -0.0234 | 0.00474 | 0.0374 | 0.0901 | 0.0436 | -0.0159 | 0.00798 | 0.0539 | 0.0295
O=c1n(-c2ccccc2)c(=O)n2n1C1CCC2C1 | -0.0367 | -0.0272 | -0.00637 | 0.0475 | -0.00381 | 0.0483 | 0.0201 | 0.00605 | -0.0283 | 0.0498
O=C(c1ccccc1)c1ccc2c(c1)Cc1ccccc1-2 | 0.00926 | -0.00651 | 0.0385 | -0.103 (active) | -0.0649 | -0.0862 (active) | -0.0486 | -0.00396 | 0.00762 | -0.0152
N#CC(=Cc1cccs1)C(N)=O | 0.0135 | 0.00229 | 0.0332 | -0.0391 | -0.00699 | 0.00755 | -0.00113 | 0.0185 | 0.00837 | -0.0032
Cc1ccccc1C=C1N=C(c2ccccc2)OC1=O | -0.012 | 0.0199 | 0.0497 | -0.0336 | -0.00351 | -0.000743 | 0.036 | 0.0102 | 0.00185 | 0.0353
Cc1cc(Nc2ccc(F)cc2F)nc(SCc2c(Cl)cccc2Cl)n1 | -0.0282 | -0.0344 | -0.0422 | -0.123 (active) | -0.039 | -0.0547 | -0.0316 | -0.000965 | -0.0113 | -0.0702
Cc1cc2c(cc1C)CSC(c1ccco1)SC2 | -0.0256 | 0.0185 | 0.0283 | -0.0391 | 0.00632 | -0.00435 | 0.035 | 0.055 | 0.0187 | -0.0173
O=C(Nc1c(S(=O)(=O)c2ccccc2)csc1Br)c1ccccc1Cl | -0.0373 | 0.0138 | -0.0509 | 0.0338 | 0.0104 | -0.0217 | 0.0155 | -0.0307 | 0.00756 | 0.0177
CCc1nc2ccccc2nc1N1CCN(S(=O)(=O)c2ccc(Cl)cc2)CC1 | -0.00553 | -0.0118 | -0.00426 | -0.00719 | -1.3e-05 | 0.0269 | 0.0201 | -0.0214 | 0.00696 | -0.0158
O=C(Cn1ccc(C(F)(F)F)n1)c1ccc(Cl)cc1 | 0.0102 | 0.0189 | -0.0159 | 0.0229 | -0.00441 | 0.00925 | 0.0122 | -0.0132 | 0.0276 | 0.0269
Cc1ccc(S(=O)(=O)Oc2c(Cc3ccccc3)c(=O)n(C)c3ccccc23)cc1 | -0.047 | -0.00429 | -0.0297 | 0.0237 | -0.018 | -0.0579 | -0.0357 | -0.0097 | -0.0625 | 0.0422
CCOC(=O)CCSC1=NC(c2cccs2)C(C(=O)OCC)=C(C)N1 (stereo not given) | -0.00248 | -0.0154 | -0.0693 | -0.0516 | -0.0633 | -0.0523 | -0.0288 | -0.0824 | -0.0154 | -0.0325
CN(C)c1ccc(C=NNC(N)=S)c(Cl)c1 | 0.178 (active) | 0.329 (active) | 0.177 (active) | 0.174 (active) | -0.221 (active) | -0.509 (active) | -0.285 (active) | -0.0612 | -0.244 (active) | -0.154 (active)
COC(=O)c1sccc1NN=C(C)c1ccc(NC(=O)C(Cl)Cl)cc1 | 0.0593 | -0.0356 | 0.0103 | -0.0317 | 0.0385 | -0.0133 | -0.0386 | -0.0375 | -0.0101 | 0.0362
Nc1ccc(Cl)cc1-c1nc2ccccc2[nH]1 | -0.0882 | -0.0427 | -0.0974 | -0.0939 (active) | -0.0918 | -0.0721 | -0.112 (active) | -0.0678 | -0.0366 | 0.00169
O=C(NC(=O)N1CCCCC1)c1cc(Br)cc(Br)c1 | -0.337 (active) | -0.109 (active) | -0.277 (active) | -0.0283 | -0.127 (active) | -0.145 (active) | -0.0155 | -0.0701 | -0.0253 | -0.0054
N#Cc1ccc(NCCc2ccccn2)c([N+](=O)[O-])c1 | 0.00452 | -0.0335 | -0.0123 | -0.0514 | -0.00295 | -0.00307 | -0.0352 | -0.049 | 0.0115 | 0.0168
O=C(c1ncoc1-c1ccccc1)N(Cc1ccccn1)Cc1ccccn1 | 0.0015 | 0.0293 | -0.0298 | 0.051 | -0.0237 | -0.0056 | 0.0298 | 0.0379 | 0.0394 | 0.033
COc1cc(C(=O)Nc2ccccc2C(=O)NCCc2ccccn2)cc(OC)c1OC | 7.8e-05 | 0.0128 | 0.0219 | 0.0635 | 0.037 | 0.0306 | 0.0367 | 0.0116 | -0.0253 | 0.0509
Cc1ccc(S(=O)(=O)NC(=O)Nc2nc(-c3ccc(C)c(Cl)c3)c(C)s2)cc1 | 0.099 | 0.176 (active) | 0.0427 | 0.19 (active) | 0.156 (active) | 0.265 (active) | 0.24 (active) | 0.0622 | 0.211 (active) | 0.0547
CCCCCc1c(C)nc(-c2ccccn2)[nH]c1=O | -0.0547 | -0.0236 | -0.0415 | -0.0388 | -0.0142 | 0.00744 | 0.00404 | 0.0392 | 0.0188 | -0.0181
O=C(NCCSCc1ccco1)c1cncc(Br)c1 | 0.0566 | -0.00628 | 0.00549 | 0.0375 | 0.0375 | -0.0119 | 0.0315 | 0.0453 | -0.016 | 0.024
CS(=O)(=O)Nc1ccc(N2CCN(c3ccc(C(F)(F)F)cn3)CC2)nc1 | 0.0216 | 0.0253 | 0.0364 | 0.0379 | 0.0373 | 0.0255 | 0.0101 | 0.0279 | 0.0149 | 0.0171
COc1ccc(CCN=Cc2ccccn2)cc1OC | -0.038 | 0.0306 | 0.00295 | -0.00225 | -0.032 | -0.0485 | -0.0399 | -0.0772 | -0.0204 | -0.00322
N#CC(CCC(=O)O)(CCC(=O)O)S(=O)(=O)c1ccccc1 | 0.0317 | 0.000152 | -0.0465 | -0.00447 | 0.0235 | 0.0374 | 0.0216 | 0.0211 | -0.014 | 0.0459
COC(=O)Cc1cccc2c(=O)c3ccccc3oc12 | 0.00439 | -0.00882 | 0.0497 | 0.0357 | 0.00575 | 0.0179 | -0.0476 | 0.00558 | 0.00377 | 0.049
Cc1nn(S(=O)(=O)c2ccccc2)c(C)c1Oc1ccc(Cl)cc1 | -0.154 (active) | -0.178 (active) | -0.15 (active) | -0.668 (active) | -0.342 (active) | -0.199 (active) | -0.214 (active) | -0.0399 | -0.114 (active) | -0.0715
